According to the supplement of paper PMC3545927:
The other results are listed elsewhere or left out. No count for the full screen is at hand.

Target: furin, P09958
Assay: furin cleavage Z-score vs untreated control; higher = more cleavage, active = 3.5 or more, inactive = 1 or less, 8 variable residues between constant flanks
Summary of the method: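 Cleavage by purified furin was measured on 8-mer peptides fused to a cDNA oligonucleotide and held on magnetic beads by their N-terminus. Reactions (0.01 ml, 1:10 enzyme:substrate) ran 7.5, 15 or 30 min in 50 mM HEPES pH 7.5 with CaCl2 and NaCl. Released DNA was adapter-tagged by PCR and sequenced, with read counts giving abundance. Log counts versus furin-free reactions were lowess-adjusted and scaled by median absolute deviation to give the cleavage Z-score.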

Sequence of furin, P09958 (P09958 whole entry): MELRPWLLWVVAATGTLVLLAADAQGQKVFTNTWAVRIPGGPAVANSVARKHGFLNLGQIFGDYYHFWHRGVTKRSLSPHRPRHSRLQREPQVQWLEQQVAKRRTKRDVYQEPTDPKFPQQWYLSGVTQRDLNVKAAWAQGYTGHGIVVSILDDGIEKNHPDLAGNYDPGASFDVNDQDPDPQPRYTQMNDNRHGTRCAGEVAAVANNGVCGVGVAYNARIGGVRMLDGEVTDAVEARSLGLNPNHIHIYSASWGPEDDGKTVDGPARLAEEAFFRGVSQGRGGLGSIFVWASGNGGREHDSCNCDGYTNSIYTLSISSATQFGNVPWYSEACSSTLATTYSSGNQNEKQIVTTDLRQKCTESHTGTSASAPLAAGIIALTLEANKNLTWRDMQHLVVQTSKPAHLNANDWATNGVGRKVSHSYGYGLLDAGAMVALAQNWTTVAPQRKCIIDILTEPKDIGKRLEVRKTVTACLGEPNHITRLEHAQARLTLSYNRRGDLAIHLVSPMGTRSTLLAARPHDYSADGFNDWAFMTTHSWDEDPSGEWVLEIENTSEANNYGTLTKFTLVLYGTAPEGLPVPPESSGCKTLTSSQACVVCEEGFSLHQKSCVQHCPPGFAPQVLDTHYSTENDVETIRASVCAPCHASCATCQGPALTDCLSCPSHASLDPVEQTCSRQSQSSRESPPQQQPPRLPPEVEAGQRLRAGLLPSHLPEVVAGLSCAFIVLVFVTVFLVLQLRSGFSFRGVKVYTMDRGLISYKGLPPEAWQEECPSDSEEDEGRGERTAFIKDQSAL

Sequence	furin cleavage Z-score (7.5 min)	furin cleavage Z-score (15 min)	furin cleavage Z-score (30 min)
CAASKVKANLAGNASASA [HC1408]	2.23	1.5	-1.01 (inactive)
CARETRYVELAGNASASA [FS-2918]	0.274 (inactive)	0.951 (inactive)	1.86
CARETRSFTKAGNASASA [FS-1699]	-0.268 (inactive)	-1.13 (inactive)	0.163 (inactive)
CARETRSARDAGNASASA [FS-186]	4.31 (active)	4.67 (active)	5.64 (active)
CAHKKRSARDAGNASASA [FS-1338]	9.15 (active)	11 (active)	8.17 (active)
CAAYALDTEVAGNASASA [HC564]	-0.288 (inactive)	-0.347 (inactive)	0.258 (inactive)
CAMEECSQALAGNASASA [HC1743]	1.12	0.147 (inactive)	0.968 (inactive)
CARTRRSWVWAGNASASA [FS-2385]	0.299 (inactive)	-0.875 (inactive)	3.19
CARTKRSWVWAGNASASA [FS-2613]	2.5	3.65 (active)	6.25 (active)
CADTEVVTSTAGNASASA [HC2298]	-0.856 (inactive)	-0.105 (inactive)	-0.202 (inactive)
CARTKRGWMWAGNASASA [FS-2828]	-0.833 (inactive)	1.19	3.46
CARTKKSSVQAGNASASA [FS-1841]	0.0621 (inactive)	-0.697 (inactive)	-0.462 (inactive)
CAPSKRGNSTAGNASASA [FS-2877]	-0.745 (inactive)	-0.0005 (inactive)	0.164 (inactive)
CARTKRHRSTAGNASASA [FS-2829]	2.1	4.17 (active)	5.45 (active)
CARACRGVTTAGNASASA [FS-2880]	0.00727 (inactive)	-0.299 (inactive)	0.871 (inactive)
CARTKRSSTTAGNASASA [FS-3108]	6.96 (active)	8.23 (active)	7.55 (active)
CARTKRFSHTAGNASASA [FS-2827]	1.99	3.53 (active)	5.48 (active)
CARTRRISQTAGNASASA [FS-2468]	-0.0765 (inactive)	0.134 (inactive)	0.486 (inactive)
CATEECSQHLAGNASASA [HC1678]	-0.115 (inactive)	0.32 (inactive)	0.469 (inactive)
CAVVCYSMSYAGNASASA [HC97]	-0.487 (inactive)	-0.359 (inactive)	1.4
CAEVVMSTWVAGNASASA [HC128]	-0.73 (inactive)	-0.446 (inactive)	-0.0354 (inactive)
CASRYRFVRSAGNASASA [FS-1090]	10.3 (active)	8.88 (active)	7.53 (active)

Sequence	furin cleavage Z-score (7.5 min)	furin cleavage Z-score (15 min)	furin cleavage Z-score (30 min)
CAFRIRTIRSAGNASASA [FS-772]	12.7 (active)	13.4 (active)	9.8 (active)
CATPEDFVRSAGNASASA [FS-920]	-0.0484 (inactive)	-0.138 (inactive)	-0.221 (inactive)
CASRYRFIRSAGNASASA [FS-1089]	9.42 (active)	10.5 (active)	7.95 (active)
CAFVCCSMSYAGNASASA [HC1987]	1.81	-0.389 (inactive)	-0.812 (inactive)
CAEVVTSTWLAGNASASA [HC2245]	0.791 (inactive)	0.0846 (inactive)	0.0471 (inactive)
CAEMEECSQHAGNASASA [HC1014]	-0.42 (inactive)	0.366 (inactive)	1.51
CARPRRMTPFAGNASASA [FS-2744]	2.59	4.44 (active)	4.82 (active)
CARPRREAPFAGNASASA [FS-2742]	9.78 (active)	10.3 (active)	8.49 (active)
CAPPCKPLLRAGNASASA [HC1228]	0.659 (inactive)	0.392 (inactive)	0.118 (inactive)
CAEVSTSTWVAGNASASA [HC2197]	-0.613 (inactive)	0.268 (inactive)	-1.55 (inactive)
CATTWCSGSWAGNASASA [HC1868]	-0.625 (inactive)	-0.0771 (inactive)	-0.259 (inactive)
CAVVCCSGSYAGNASASA [HC2056]	-1.92 (inactive)	-0.697 (inactive)	-1.32 (inactive)
CAKKGRNRRTAGNASASA [FS-935]	9.29 (active)	8.34 (active)	7.42 (active)
CAKKGRGKRTAGNASASA [FS-41]	6.83 (active)	9.38 (active)	6.62 (active)
CALNGRCRRTAGNASASA [FS-134]	6.57 (active)	6.93 (active)	8.18 (active)
CAPKGRGKRRAGNASASA [FS-1241]	3.48	3.42	4.16 (active)
CALNGREHRSAGNASASA [FS-353]	0.641 (inactive)	-0.584 (inactive)	-0.522 (inactive)
CAVTSRSFRTAGNASASA [FS-894]	1.05	-0.0745 (inactive)	-0.661 (inactive)
CAEHRLEAACAGNASASA [HC479]	1.04	-1.24 (inactive)	-0.381 (inactive)
CAMEECSQPLAGNASASA [HC1759]	1.51	1.8	0.466 (inactive)
CAEYVVCCSMAGNASASA [HC2129]	-0.0811 (inactive)	-0.535 (inactive)	-0.778 (inactive)
